D2 antagonist – antagonizes the human D2 dopamine receptor. P14416. HEK293 TREx D2 cells, calcium flux, dopamine EC80. inhibition, % at 10 µM. 340,000 tested, 2% active; in the data active = inhibition above about 30%; inactive = below that, where a call was filed; note: 0% is about no effect
Target sequence (P14416 whole entry, looked up): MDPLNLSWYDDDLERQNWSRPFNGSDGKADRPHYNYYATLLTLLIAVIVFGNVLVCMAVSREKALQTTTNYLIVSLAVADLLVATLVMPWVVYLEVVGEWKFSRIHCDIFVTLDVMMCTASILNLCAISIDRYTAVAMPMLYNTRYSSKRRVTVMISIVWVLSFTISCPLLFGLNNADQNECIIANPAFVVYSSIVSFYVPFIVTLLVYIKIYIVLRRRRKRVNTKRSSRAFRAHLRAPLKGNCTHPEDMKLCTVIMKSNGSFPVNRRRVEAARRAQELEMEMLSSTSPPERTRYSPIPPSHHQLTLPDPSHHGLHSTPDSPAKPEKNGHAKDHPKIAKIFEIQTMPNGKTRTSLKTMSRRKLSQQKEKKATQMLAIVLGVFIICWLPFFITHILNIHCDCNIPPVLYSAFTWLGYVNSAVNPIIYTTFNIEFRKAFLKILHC
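In this primary screen, negative modulation is detected by tracking calcium flux after an EC80 dopamine challenge in inducible HEK293 T-REx D2 cells preexposed to test compound for 180 s.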
D2 ag-1 – agonists of human D2 dopamine receptor (beta-arrestin). P14416. DiscoveRx PathHunter D2 beta-arrestin, luminescence, 90 min; 100% = 57 uM dopamine signal. activation, % (concentration not given with the values). 360,000 tested, 0.084% active; in the data active = activation above about 40%
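DiscoveRx PathHunter D2 beta-arrestin cells (2,100/well) attached overnight, then compound-stimulated 90 min at 37 C in HBSS/10 mM HEPES/0.1% Tween-20 buffer; beta-galactosidase complementation read by luminescence after 1 h at ambient temperature. Dopamine 57 uM final (EC100) as control.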
D2 ag-2 – agonists of human D2 dopamine receptor; 340,000 tested, 0.53% active; HEK293 T-REx D2 cells, calcium flux agonist mode; P14416; activation, % at 2 µM;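 active = activation over 3 SD above normal in the single-dose calcium agonist read, cut at about 30% in these data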; note: 0% is about no effect
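HEK293 Trex D2 cells, tetracycline-induced, o/n 30 C 5% CO2; no-wash Ca dye, RT 30–90 min; 10-cycle baseline, 23 nl cpd added, kinetic Ca read 180 s; agonist hits = positive Ca response.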
D2 PAM-1 – D2 dopamine receptor (human) potentiation; P14416; 340,000 tested, 0.34% active; HEK293 T-REx D2, calcium flux, EC20 dopamine potentiation; potentiation, % at 10 µM;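 active = potentiation over 3 SD above the plate norm, cut at about 30% in these data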; note: 0% is about no effect
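Primary screen. Calcium kinetics in induced HEK293 T-REx D2 cells: compound pre-addition 180 s, EC20 dopamine, 180 s more.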
D2 PAM-2 – potentiates the human D2 dopamine receptor allosterically; 360,000 tested, 0.23% active; potentiation, % (no concentration beside the values); DiscoveRx D2 beta-arrestin cells, luminescence, 90 min; 100% = 57 uM dopamine signal; in the data active = potentiation above about 50%
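PathHunter D2 cells, attached overnight at 37 deg C, received compound in DMSO plus dopamine at EC20 (50 nM final) for 90 min at 37 deg C. Beta-arrestin recruitment was read as luminescence after 1 h with detection reagent at ambient temperature.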
* marks the source's active call; other numbers are inactive results; ? = inconclusive; / = not tested or not shown. This is a sample that favours compounds with a hit; in the whole collection about 2.4% have one here.

SMILES	D2 antagonist	D2 ag-1	D2 ag-2	D2 PAM-1	D2 PAM-2
CC/C(=N/Nc1ccc(Cl)cc1)c1cnnc(SC)n1	34*	-2	0	6	-9
O=C(CSc1nnc(-c2ccccc2)n1CC1CCCO1)N1CCCC1 (configuration not stated)	13	-5	-2	32*	-9
CCn1c(=O)cc(SCC(=O)NCCCN2CCC(C)CC2)c2ccccc21	-1	1	0	-18	-8
CN1CCN(c2nc(-c3ccccc3)cc(C(F)(F)F)n2)CC1	75*	-3	-1	-7	-36
Cn1cc(S(=O)(=O)CC(=O)Nc2ccc(Br)cc2)c2ccccc21	39*	-2	-1	-13	-10
CC(C)(C)NC(=O)c1oc2ccccc2c1NC(=O)c1ccc(F)cc1	/	/	/	5	/
CC(C)Cn1c(SCc2cccc(F)c2)nc2ccsc2c1=O	/	/	0	-6	/
COc1ccc(-c2nnc(C3CCN(C(=O)c4ccccc4F)CC3)o2)cc1	/	/	0	0	/
CCCN(C(=O)c1cn(C)c(=O)c2cc(OC)c(OC)cc12)c1ccc(CC)cc1	/	/	-1	-6	/
CC(=O)c1ccc(OCC(O)CN2CCN(CC(O)COc3ccc(C(C)=O)cc3)CC2)cc1 (configuration not stated)	-11	-1	0	-1	1
C=C(C)c1cccc(C(C)(C)NC(=O)NCc2ccncc2)c1	35*	2	2	7	-5
CCOC(=O)C(NC(=O)c1ccccc1)=C1C=C(C)OC(C)=C1	12	-1	0	30*	-3
Cc1ccnn1CC(=O)N/N=C/c1cn[nH]c1-c1ccccc1	44*	-3	0	1	0
COc1cc2c(cc1OC)CN(C(=O)CCCN1C(=O)c3ccccc3C1=O)CC2	-14	-1	0	3	3
CCc1ccccc1NC(=O)c1ncoc1-c1ccco1	/	/	1	1	/
COc1ccc(-n2c(-c3ccc(Br)cc3)n[nH]c2=S)cc1	31*	-3	0	-8	-4
O=C(Cn1c(=O)n(Cc2ccccc2)c(=O)c2oc3ccccc3c21)Nc1ccc(Cl)cc1	/	/	/	-2	/
Cc1cccc(OCc2nnc(SCC(=O)N3CCCC3)o2)c1	11	10	-1	6	-3
Cc1ccc(C(=O)Nc2c(C)cc(-c3ccccc3)oc2=O)cc1	31*	-4	0	-6	-8
O=S(=O)(CCc1nc2ccccc2s1)c1ccc(Cl)cc1	-8	2	0	0	7
CCN1CCN(Cc2ccc(NC(=O)c3ccc(C)c(NC(=O)c4c[nH]c5cc(C(F)(F)F)ccc5c4=O)c3)cc2C(F)(F)F)CC1	36*	-2	-1	-4	0
COc1ccc(OC)c(CCNC(=O)c2cc3c(-c4ccccc4F)nn(C)c3s2)c1	/	/	0	-2	/
COc1cccc(CNC(=O)c2cc(=O)[nH]c3ccc(S(=O)(=O)N4CCCC4)cc23)c1	/	/	0	-3	/
Cc1cc(CN2CCC(n3nccc3NC(=O)c3ccccc3Cl)CC2)cc(C)c1O	55*	-3	1	-19	-20
CC(CCc1ccccc1)N1CCN(Cc2ccccc2)CC1 (configuration not stated)	61*	-1	0	-16	-41
SMILES	D2 antagonist	D2 ag-1	D2 ag-2	D2 PAM-1	D2 PAM-2
O=C(COc1ccc(/C=N/NC(=O)c2ccncc2)cc1)Nc1ccc([N+](=O)[O-])cc1	42*	-2	-3	/	-3
O=C(CSc1nc(C2CCCCC2)nc2ccccc12)NCc1ccco1	67*	-3	-1	-10	-2
Cc1cccc(N2CCN(C(=O)COc3ccc4c(C)cc(=O)oc4c3C)CC2)c1C	-8	1	0	39*	-8
CC(=O)CSc1nnc(-c2ccc(S(=O)(=O)N3CCCC3)cc2)n1C	0	-1	-1	6	-1
Nc1ccc(C#Cc2ccc3c(=O)c4ccccc4oc3c2)cc1	41*	-2	2	-6	-9
O=C(c1ccc(F)cc1)N(Cc1ccco1)C1CCS(=O)(=O)C1 (configuration not stated)	-17	-1	2	1	-14
CCOC(=O)Cn1c(C)c(Br)c(=O)c2cccc(C)c21	31*	-3	0	-11	-27
COC(=O)CNC(=O)CSc1nc2c(sc(=S)n2-c2ccccc2)c(=O)[nH]1	44*	4	1	-15	-5
O=C(Nc1ccc(NC(=O)C2CC2)nc1)c1cccc(F)c1	-13	-4	0	-6	-20
Cc1ccc(SCC(=O)Nc2ccc(N3CCN(C)CC3)c(F)c2)c(C)c1	3	0	5	-17	57*
CCC(=O)N1CCc2cc(S(=O)(=O)CCC(=O)NCCc3ccc(S(N)(=O)=O)cc3)ccc21	32*	-1	0	-6	-6
Cc1ccc(-c2nnc(Nc3ccc(Br)cc3)c3ccccc23)cc1S(=O)(=O)NCC1CCCO1 (configuration not stated)	/	/	-1	1	/
Cc1ccc(Sc2ccc(N3CCCC(C(=O)Nc4ccc(F)c(Cl)c4)C3)nn2)cc1 (configuration not stated)	/	/	1	-3	/
O=C(N/N=C/c1cccnc1)C1CCCCC1	-19	0	0	32*	-6
CSc1cccc(CN2CCN(Cc3ccccc3)C(CCO)C2)c1 (configuration not stated)	39*	-2	-3	-35	-8
CNC(=O)C1CCC(Cn2c(=O)c3sccc3n(CC(=O)Nc3ccc(C)c(C)c3)c2=O)CC1 (configuration not stated)	/	/	0	1	/
COc1ccc(C(=O)c2c(C(F)(F)F)oc3c2C(=O)c2ccccc2C3=O)cc1OC	31*	?	2	5	?
COc1ccc(Cl)cc1C(=O)NCCN(C)C	33*	-2	0	-19	-26
CC1CCCC(NC(=O)CC2Nc3ccccc3NC2=O)C1C (configuration not stated)	30*	-2	0	0	-5
CC1=C(C(=O)OCc2ccccc2)C(c2cccc([N+](=O)[O-])c2)NC(=O)N1 (configuration not stated)	2	4	1	4	59*
CCCCCOC(=O)CSc1nc2sc3c(c2c(=O)n1Cc1ccccc1)CC(C)(CC)OC3 (configuration not stated)	/	/	0	2	/
O=C(/C=C/c1ccco1)Nc1sc2c(c1C(=O)O)CCC2	-5	-2	-1	-4	-8
N#CCC(=N)N1CCN(c2cccc(Cl)c2)CC1	63*	0	1	-15	-22
CCn1nc(CC(=O)Nc2ccc(-n3cnnn3)c(OC)c2)c2ccccc2c1=O	35*	1	1	1	-23
Cc1ccc(C(=O)OCCN(C)Cc2ccccc2)cc1	2	-4	2	-19	-19
COC(=O)c1cccc(NC(=O)CCc2cc(OC)c(OC)c(OC)c2)c1	-7	-1	-1	0	7
Cc1ccccc1NC(=O)c1c(NC(=O)c2ccncc2)sc2c1CCC(C(C)(C)C)C2 (configuration not stated)	/	/	1	11	/
